Most compounds without a hit are left out; they make up all but 0.51% or so of the library.
Vif-APOBEC3F blk = qHTS for Inhibitors of Vif-A3F Interactions: qHTS. HeLa A3F-eYFP + Vif (tagged APOBEC3F with the HIV-1 protein that degrades it), YFP fluorescence increase. 390,000 compounds, 0.2% hits. Potency, µM (series often up to 46.1 µM), for inactives: top-dose activity, negative = active; note: % of control where 0% means no effect; nearly all actives have a fitted effect of over 65% in size
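HeLa cells stably expressing A3F-eYFP plus Vif, plated and incubated overnight at 37 deg C, then exposed to compounds overnight at 37 deg C. Blocked degradation read as raised yellow fluorescence (Ex 488/Em 500-530).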
Vif-A3G inh = qHTS for Inhibitors of Vif-A3G Interactions: qHTS; DNA dC->dU-editing enzyme APOBEC-3G (Homo sapiens), Q9HC16; HeLa A3G-eYFP + Vif (tagged APOBEC3G with the HIV-1 protein that degrades it), YFP fluorescence, overnight; Potency, µM (titrated, usually from 46.1 µM), for the others: top-dose activity, negative = active, actives largely listed as inhibitors; 410,000 compounds, 0.076% hits; note: % is set by controls: 0 for no effect and ±100 for the full control effect; nearly all actives have a fitted effect of over 60% in size
Target sequence (Q9HC16 whole entry, looked up): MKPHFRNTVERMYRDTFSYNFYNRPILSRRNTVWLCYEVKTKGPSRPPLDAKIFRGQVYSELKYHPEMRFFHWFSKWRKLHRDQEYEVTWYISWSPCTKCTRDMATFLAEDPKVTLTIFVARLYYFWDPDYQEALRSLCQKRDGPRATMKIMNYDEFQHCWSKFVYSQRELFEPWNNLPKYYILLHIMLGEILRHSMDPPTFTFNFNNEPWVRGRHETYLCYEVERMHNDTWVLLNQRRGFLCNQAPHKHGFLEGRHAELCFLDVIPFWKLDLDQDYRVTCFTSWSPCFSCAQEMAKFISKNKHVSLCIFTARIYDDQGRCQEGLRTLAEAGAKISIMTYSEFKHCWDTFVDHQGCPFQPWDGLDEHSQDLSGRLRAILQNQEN
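HeLa cells stably expressing Vif and C-terminally eYFP-tagged A3G, seeded overnight at 37 deg C, then exposed to compound by pintool overnight at 37 deg C. Rise in yellow fluorescence (Ex 488/Em 500-530, Acumen) marks blocked Vif-driven A3G degradation.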
Epigenetic derep = Quantitative High-Throughput Screen for Regulators of Epigenetic Control; Potency, µM (titrated, usually from 53.9 µM), for inactives: top-dose GFP activation, actives largely listed as activators; AID 1865, 2009; murine LDR cells, GFP reporter derepression, 30 h; 280,000 compounds, 0.2% hits; note: % of control where 0% means no effect; nearly all actives have a fitted effect of over 60% in size
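Reporter derepression read as number of fluorescent GFP-positive objects, 20-120 um in size, counted by laser-scanning cytometer. Mouse LDR line with an epigenetically silenced CMV-GFP locus; compound incubation 30 h, 37 C.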
PINK1 modulator = A Quantitative High throughput Screen to Identify Chemical Modulators of PINK1 Expression; PINK1 immunofluorescence, high-content cytometry, 24 h; Potency, µM (doses to about 76.6 µM), for the others: at the highest dose activation (PINK1 increase), most hits filed as activators; 410,000 compounds, 0.2% hits; active = well fitted activation curve with a large enough effect; inconclusive = small, poorly fitted or top-dose-only effect; cell line not stated here; note: % of control where 0% means no effect; nearly all actives have a fitted effect of over 65% in size
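Readout is PINK1 immunofluorescence, quantified alongside mitochondrial, cell and nuclear markers by laser-scanning microplate cytometry. Cells from a stable line were exposed to compound titrations (5 concentrations) for 24 hours, with CCCP controls.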
Numbers without * were called inactive; u = inconclusive; x = no result shown; [ ] = another dose, or the depositor's remark. Unless noted, calls come from the whole dose curve; as a rule, active = well fitted curve in the direction sought with a large enough effect; inconclusive = small, poorly fitted or top-dose-only effect, or another doubt; inactive = no such curve, though single readings can be large; an effect the other way counts as inactive or inconclusive. Potency is the fitted concentration of half-maximal effect.

SMILES	Vif-APOBEC3F blk	Vif-A3G inh	Epigenetic derep	PINK1 modulator
Cc1cc(/C=N/NC(N)=S)c(O)c(/C=N/NC(N)=S)c1	u	-6.3%	1.1%	44.7µM*
COc1ccc(NC(=O)CC2C(=O)N(c3ccc(Cl)cc3)C(=S)N2CCc2ccccn2)cc1 (stereo not drawn)	-3.8%	-3.4%	5.3%	28.2µM*
Cc1c(N2C(=O)/C(=C/c3ccc(N(C)C)cc3)N(C)C2=S)c(=O)n(-c2ccccc2)n1C	10µM*	u	x	1.4%
Cc1ccc(NC(=S)N/N=C2\CC3CC=CC23)c(C)c1 (stereo not drawn)	-4.5%	-6.5%	-0.1%	3.2%
CCOC(=O)CC1C(=O)NCCN1c1nc2ccc(C)cn2c(=O)c1/C=C1\SC(=S)N(CC(C)C)C1=O (stereo not drawn)	u	u	3.55µM*	23.6%
O=c1oc2ccccc2n1CCn1c2ccccc2c2nc3ccccc3nc21	1.4%	-0.4%	0.0%	6.8%
CCNc1ccc(Br)cc(C(=O)/C=C/c2ccc3c(c2)OCO3)c1=O	12.6µM*	-28.7%	2.4%	-0.4%
CCCCN(C)CC(O)Cn1cc(/C=C/C(=O)c2ccc(OCC)cc2)c2ccccc21 (stereo not drawn)	0.2%	-18.8%	6.2%	-2.2%
COc1ccc(Nc2nnc(-c3cc4c(ccc5ccccc54)oc3=O)s2)cc1	x	x	-0.8%	-0.2%
Oc1c(CN2CCc3ccccc3C2)cc(Cl)c2cccnc12	u	-13.1%	3.98µM*	2.1%
CCc1ccc(N=Nc2ccc(O)c3[nH]cnc23)cc1	8.91µM*	u	x	5.5%
COc1ccc(C(=O)Nc2cc(C(C)=O)c(/C=C/N(C)C)oc2=O)cc1	u	u	5.1%	-0.2%
COc1cccc(OCCSc2nc3ccccc3c(=O)[nH]2)c1	-27.8%	-0.7%	1.6%	3.0%
CCOC(=O)c1c(-c2ccc(C)cc2)csc1NC(=O)/C(C#N)=C/c1ccc(O)c(OC)c1	u	10µM*	11.2µM*	0.3%
CC1=CC(C)(C)Nc2ccc(OC(=O)C(C)N3C(=O)c4ccccc4C3=O)cc21 (stereo not drawn)	x	u	u	0.0%
CN1C[C@@H]2C(c3ccccc3)C3(c4ccc(C#N)cc4)CC2(C3)[C@H]1c1ccccc1 (stereo partly drawn)	-1.8%	0.1%	0.2%	-1.7%
Cc1ccc(O)c(NC(=O)c2ccc(Br)c(S(=O)(=O)N3CCCCC3)c2)c1	2.6%	0.4%	-2.7%	39.8µM*
CCN1c2ccccc2NC2C1C(C(C)=O)C(=O)N2c1ccc(Cl)cc1 (stereo not drawn)	22.4µM*	u	25.1µM*	5.2%[38.3 µM]
CCc1ccccc1NC(=O)c1cnn2c(C(F)(F)F)cc(-c3ccc(OC)c(OC)c3)nc12	u	2.6%	12.6µM*	-0.2%
CN1C=CC2=C(C#N)C(N)C(C#N)(C#N)C(c3ccccc3)C2C1 (stereo not drawn)	-0.1%	-3.1%	-1.6%	11.2µM*
COc1ccc(NC(=O)CCCn2c(=O)c3sccc3n(Cc3ccc(C)cc3)c2=O)cc1	11.4%	0.6%	7.9%	u
Cc1c(N2C(=O)/C(=C/c3ccccc3)SC2=S)c(=O)n(-c2ccccc2)n1C	5.6%	0.1%	0.0%	2.2%
O=C(COc1ccc(F)cc1)Nc1nnc(C2CC2)s1	-1.8%	0.5%	x	-0.3%
CN(C)c1ccc(/C=C2\SC(N3CCCCC3)=NC2=O)cc1	22.4µM*	u	x	0.2%
O=C(Cc1nc2ccccc2[nH]1)c1cccc([N+](=O)[O-])c1	-27.8%	-7.6%	0.5%	14.1µM*
SMILES	Vif-APOBEC3F blk	Vif-A3G inh	Epigenetic derep	PINK1 modulator
O=S(=O)(c1ccc(NC(=S)NN=C(Cc2ccccc2)Cc2ccccc2)cc1)N1CCOCC1	5.3%	-8.0%	-3.5%	6.5%
CCCCN(C)CC(O)Cn1cc(/C=C/C(=O)c2cccs2)c2ccccc21 (stereo not drawn)	28.2µM*	u	1.3%	-5.1%
Cc1ccc(-n2c(C)nc3ncnc(-c4ccccc4)c32)cc1	-11.7%	-0.4%	3.9%	-1.4%
O=C(NC(=S)Nc1cccc(NC(=S)NC(=O)c2ccccc2)c1)c1ccccc1	-8.1%	-17.2%	x	6.8%
O=C(CNC(=O)c1ccccc1)NCCCSc1ccccc1	4.9%	0.8%	x	-1.2%
Cc1cc(=O)[nH]c(SCC(=O)NCCc2ccccc2)n1	0.2%	1.2%	0.0%	-0.3%
O=C(Nc1ccc(Br)c2ccccc12)c1ccc2ccccc2c1O	-11.2%	-0.9%	4.8%	25.1µM*
CN1C2C=C3C(C#N)=C(N)C(C#N)(C#N)[C@H](c4c(F)cccc4F)[C@H]3C1CC2 (stereo partly drawn)	-0.9%	-2.3%	2.8%	0.8%[38.3 µM]
